Hit rate of the full screen: of about 350,000 compounds, about 600 (0.17%) were called active. What follows is part of a selection rich in actives, with near analogues and random picks from the rest. Values without a mark were called inactive.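 How the source made its calls: active means every replicate shows inhibition of at least 40%; inconclusive means mean inhibition at least 40% but some replicate below; inactive means the rest.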

The record followed here is PubChem BioAssay AID651687 (Broad Institute, 2012).

The test is described as follows: inhibitors of PGC1a acetylation signal, primary screen, cell-based, U2OS, AlphaScreen, inhibitor mode (AID 651687).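 Further: 0% = neutral control wells and 100% = positive control wells.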 The settings on record: AlphaScreen anti-acetyl-lysine, at 15.6 µM, active compounds read high.
On to `CCC(C)(O)C(=O)OC1C(=O)OC2CC3C(C)=CC(=O)C(O)C3(C)C3C4(O)OCC23C1C(C)C4O` (stereo not given), for which the inhibition was 80% (active). Turning to `COC(=O)C1=C(c2ccc(OCc3ccccc3)cc2)C[C@@H]2CC[C@H]1N2C(=O)NCc1cccc(F)c1`, the inhibition was -39.8%. As to `O=C(Cc1ccncc1)N1CCCCN2[C@@H](CO)[C@H](c3ccc(-c4ccncc4)cc3)[C@@H]2C1`, the inhibition was 1.83%. With `c1ccc(C(CN2CCCCC2)c2ccccc2)cc1` the figure was 40.7% (active); with `COC(=O)C(c1ccccc1)N1CCCCCC1` (stereo not given), 5.94%; with `O=C(Cc1cccnc1)N1CCCCN2[C@@H](CO)[C@H](c3ccc(C#CC4CCCC4)cc3)[C@@H]2C1`, -10.8%. Regarding `O=C(Cc1ccncc1)N1CCCCN2[C@H](CO)[C@@H](c3ccc(C#CC4(O)CCCC4)cc3)[C@H]2C1`, the inhibition was -7.38%. Consider `N#Cc1cccc(-c2ccc([C@H]3[C@@H](CO)N4CCCCN(C(=O)Cc5cccnc5)C[C@@H]34)cc2)c1`, for which the inhibition is -1.39%. Turning to `CCOC(=O)c1cccc(C2=C(CNC(=O)c3ccncc3)[C@H]3CC[C@@H](C2)N3Cc2ccccc2)c1`, the inhibition is -1.43%. For `O=C(NCC1=C(c2ccc3ccccc3c2)C[C@@H]2CC[C@H]1N2Cc1ccco1)c1cccs1`, the inhibition was -0.267%. For the molecule `OC[C@@H]1[C@H]2c3ccccc3NC[C@H]2N1Cc1cccnc1`, the inhibition was 3.98%. As for `O=c1[nH]c2ccccc2n1C1CCN(C(c2ccccc2)c2nnnn2Cc2ccccc2)CC1` (stereo not given), the inhibition was 10.6%.

On to `O=C(c1ccccc1)C(O)(CN1CCCCC1)c1ccccc1` (stereo not given), for which the inhibition was -2.16%. Take `COC1C(O)C(C)OC(OC2CCC3(C=O)C(CCC4C3CCC3(C)C(C5=CC(=O)OC5)CCC43O)C2)C1O` (stereo not given): the inhibition was 82.1% (active). For the molecule `COC(=O)C[C@@H]1CC[C@@H]2NC[C@@H](O)COC[C@H]2O1`, the inhibition is -2.11%.
